Assay results: the supplement of paper PMC10105736
A number with no mark means an inactive call.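 The calls were made as follows: active = MAPPIT score above the 99th percentile of random reference set scores in the same batch; inactive = at or below it.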

What was measured:
Test in all cases: MAPPIT interaction score (arbitrary units); higher = stronger binary interaction signal, active = hit call of the paper
[1] = molecular target: C15; conditions: MAPPIT configuration: N-N
[2] = molecular target: CG8813; conditions: MAPPIT configuration: N-N; pair source set: Lit-BS-16
[3] = molecular target: Lamtor3; conditions: MAPPIT configuration: N-N; pair source set: Curagen_high_conf
[4] = molecular target: Nplp1; conditions: MAPPIT configuration: N-N; pair source set: Curagen_low_conf
[5] = molecular target: Rm62; conditions: MAPPIT configuration: N-N; pair source set: Curagen_low_conf
[6] = molecular target: Traf-like; conditions: MAPPIT configuration: N-N; pair source set: Curagen_low_conf
[7] = molecular target: row; conditions: MAPPIT configuration: N-N; pair source set: Curagen_low_conf
[8] = molecular target: Blos2; conditions: MAPPIT configuration: N-N; pair source set: Curagen_low_conf
[9] = molecular target: Bro; conditions: MAPPIT configuration: N-N; pair source set: screen_2
[10] = molecular target: Bin1; conditions: MAPPIT configuration: N-N; pair source set: Lit-BM-16
[11] = molecular target: Dhx15; conditions: MAPPIT configuration: N-N; pair source set: DPIM
[12] = molecular target: p53; conditions: MAPPIT configuration: N-N; pair source set: Finley_Y2H
[13] = molecular target: CASK; conditions: MAPPIT configuration: N-C; pair source set: screen_4
[14] = molecular target: CG30324; conditions: MAPPIT configuration: N-C; pair source set: screen_4
[15] = molecular target: stck; conditions: MAPPIT configuration: N-C; pair source set: screen_3
[16] = molecular target: CG5050; conditions: MAPPIT configuration: N-N; pair source set: Curagen_high_conf
[17] = molecular target: rdx; conditions: MAPPIT configuration: N-N; pair source set: Curagen_high_conf
[18] = molecular target: Bx; conditions: MAPPIT configuration: N-N; pair source set: screen_2
[19] = molecular target: CG5618; conditions: MAPPIT configuration: N-N; pair source set: Curagen_low_conf
[20] = molecular target: Lim1; conditions: MAPPIT configuration: N-N; pair source set: Curagen_high_conf
[21] = molecular target: CAP; conditions: MAPPIT configuration: N-N
[22] = molecular target: Fkbp12; conditions: MAPPIT configuration: N-N; pair source set: Curagen_low_conf
[23] = molecular target: ND-75; conditions: MAPPIT configuration: N-N; pair source set: Curagen_low_conf
[24] = molecular target: Pax; conditions: MAPPIT configuration: N-N; pair source set: screen_2
[25] = molecular target: CCT3; conditions: MAPPIT configuration: N-N; pair source set: DPIM
[26] = molecular target: Blos1; conditions: MAPPIT configuration: N-N; pair source set: Finley_Y2H
[27] = molecular target: Tm1; conditions: MAPPIT configuration: N-N; pair source set: screen_2
[28] = molecular target: mldr; conditions: MAPPIT configuration: N-N; pair source set: Finley_Y2H
[29] = molecular target: vlc; conditions: MAPPIT configuration: N-C; pair source set: screen_3
[30] = molecular target: CCT6; conditions: MAPPIT configuration: N-N; pair source set: DPIM
[31] = molecular target: Spt7; conditions: MAPPIT configuration: N-N; pair source set: Curagen_high_conf
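Also: HEK293T cells with Epo stimulation, STAT-responsive firefly luciferase reporter, fold induction versus unstimulated cells divided by the larger fold induction of two negative controls lacking either bait or prey.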

B1: Rm62 (protein)
chain: MLKLVQYIAPRVGGATPRPTACGWGNLLLISPRSGASSEKCITQRRHFLFSSASSSGTFASSSSLCTEQRQQFHGSRRNRETILFPSTYSSLQAQSQRAFRDSSKPDSDDYVDSIPKAEQRTRTRKSLFNDPDERTEEIKIEGVMAPHDRDFGHSGRGGRGGDRGGDDRRGGGGGGNRFGGGGGGGDYHGIRNGRVEKRRDDRGGGNRFGGGGGFGDRRGGGGGGSQDLPMRPVDFSNLAPFKKNFYQEHPNVANRSPYEVQRYREEQEITVRGQVPNPIQDFSEVHLPDYVMKEIRRQGYKAPTAIQAQGWPIAMSGSNFVGIAKTGSGKTLGYILPAIVHINNQQPLQRGDGPIALVLAPTRELAQQIQQVATEFGSSSYVRNTCVFGGAPKGGQMRDLQRGCEIVIATPGRLIDFLSAGSTNLKRCTYLVLDEADRMLDMGFEPQIRKIVSQIRPDRQTLMWSATWPKEVKQLAEDFLGNYIQINIGSLELSANHNIRQVVDVCDEFSKEEKLKTLLSDIYDTSESPGKIIIFVETKRRVDNLVRFIRSFGVRCGAIHGDKSQSERDFVLREFRSGKSNILVATDVAARGLDVDGIKYVINFDYPQNSEDYIHRIGRTGRSNTKGTSFAFFTKNNAKQAKALVDVLREANQEINPALENLARNSRYDGGGGRSRYGGGGGGGRFGGGGFKKGSLSNGRGFGGGGGGGGEGRHSRFD
MAPPIT interaction score ([1]; pair source set: Curagen_low_conf): -0.475 | MAPPIT interaction score ([1]; pair source set: Finley_Y2H): 0.053 | MAPPIT interaction score [2]: -0.848 | MAPPIT interaction score [3]: 0.248 | MAPPIT interaction score [4]: -0.193 | MAPPIT interaction score [5]: -0.712 | MAPPIT interaction score [6]: 0.928 | MAPPIT interaction score [7]: 0.558

B2: drk (protein)
chain: MEAIAKHDFSATADDELSFRKTQILKILNMEDDSNWYRAELDGKEGLIPSNYIEMKNHDWYYGRITRADAEKLLSNKHEGAFLIRISESSPGDFSLSVKCPDGVQHFKVLRDAQSKFFLWVVKFNSLNELVEYHRTASVSRSQDVKLRDMIPEEMLVQALYDFVPQESGELDFRRGDVITVTDRSDENWWNGEIGNRKGIFPATYVTPYHS
MAPPIT interaction score [8]: 0.473

B3: run (protein)
chain: MHLPAGPTMVANNTQVLAAAAAAAAAAAAAVAQGPGPQQSSNATTASAIAINPAQSLANTSTHSASSTGSSTPDLSTNNTSSSSNATTSPQNSAKMPSSMTDMFASLHEMLQEYHGELAQTGSPSILCSALPNHWRSNKSLPGAFKVIALDDVPDGTLVSIKCGNDENYCGELRNCTTTMKNQVAKFNDLRFVGRSGRGKSFTLTITIATYPVQIASYSKAIKVTVDGPREPRSKQSYGYPHPGAFNPFMLNPAWLDAAYMTYGYADYFRHQAAAQAAQVHHPALAKSSASSVSPNPNPSVATSSSSAVQPSEYPHPAAAVAAAAGQPAAMMPSPPGAAPATPYAIPQFPFNHVAAAAAAKAATPHAFHPYNFAAAAGLRARNAALHHQSEPVHVSPASSRPSSSSPTQQHVLLKLNTSIETSSIHEQSASDGDSDDEQIDVVKSEFDLDKSLDVAPLRMRCDLKAPSAMKPLYHESGPGAVANSRQPSPETTTKIKSAAVQQKTVWRPY
MAPPIT interaction score [9]: 3.14 (active)

B4: bcd (protein)
chain: MAQPPPDQNFYHHPLPHTHTHPHPHSHPHPHSHPHPHHQHPQLQLPPQFRNPFDLLFDERTGAINYNYIRPYLPNQMPKPDVFPSEELPDSLVMRRPRRTRTTFTSSQIAELEQHFLQGRYLTAPRLADLSAKLALGTAQVKIWFKNRRRRHKIQSDQHKDQSYEGMPLSPGMKQSDGDPPSLQTLSLGGGATPNALTPSPTPSTPTAHMTEHYSESFNAYYNYNGGHNHAQANRHMHMQYPSGGGPGPGSTNVNGGQFFQQQQVHNHQQQLHHQGNHVPHQMQQQQQQAQQQQYHHFDFQQKQASACRVLVKDEPEADYNFNSSYYMRSGMSGATASASAVARGAASPGSEVYEPLTPKNDESPSLCGIGIGGPCAIAVGETEAADDMDDGTSKKTTLQILEPLKGLDKSCDDGSSDDMSTGIRALAGTGNRGAAFAKFGKPSPPQGPQPPLGMGGVAMGESNQYQCTMDTIMQAYNPHRNAAGNSQFAYCFN
MAPPIT interaction score [10]: 0.579 | MAPPIT interaction score [11]: 1.72 | MAPPIT interaction score [12]: -0.0711

B5: Mlp60A (protein)
chain: MPFVPVETPKCPACGKSVYAAEERVAGGYKFHKTCFKCSMCNKALDSTNCTEHEKELFCKNCHGRKYGPKGYGFGGGAGCLSTDTGAHLNRE
MAPPIT interaction score [13]: 1.2 | MAPPIT interaction score [14]: 3.25 | MAPPIT interaction score [15]: 4.22 (active)

B6: Polr3F (protein)
chain: MATEVSQLLLAVVQGIPAGATNDDLTKALPDVPAATRVEALNILLQEGGIEILKKGEKLVYRAKDPEKKSALPKDADNEEKVVYGIVEEGGNKGIWIRDIRMKSNLNMIQLNKILKNLETKKLIKAVKSVNASKKKVYMLYNLEPDLSITGGAWYQDQDFEVEFVDVLNQQCLRFLQMKRDSAEKKREGPLAFKQMSCCTVNEVQKFISDLGISKVNLAEADLETILKTVVYDGNAERVRQQDGSFVYRAVNAPLPPTGLVQMPCGICPVIKNCSNCGDVTAITCEYMRDWLD
MAPPIT interaction score ([1]; pair source set: Lit-BS-16): 0.0584 | MAPPIT interaction score [16]: 0.169 | MAPPIT interaction score [17]: -0.105

B7: Chi (protein)
chain: MSWQDYVDNQLLASQCVTKACIAGHDGNIWAQSSGFEVTKEELSKLISGFDQQDGLTSNGVTLAGQRYIYLSGTDRVVRAKLGRSGVHCMKTTQAVIVSIYEDPVQPQQAASVVEKLGDYLITCGY
MAPPIT interaction score [18]: 6.14 (active) | MAPPIT interaction score [19]: 0.207 | MAPPIT interaction score [20]: 1.91

B8: Vinc (protein)
chain: MPVFHTKTIESILDPVAQQVSRLVILHEEAEDGNAMPDLSRPVQVVSAAVANLVKVGRDTINSSDDKILRQDMPSALHRVEGASQLLEEASDMLRSDPYSGPARKKLIEGSRGILQGTSSLLLCFDESEVRKIIQECKRVLDYLAVAEVINTMEQLVQFLKDLSPCLSKVHREVGAREKELTHQVHSEILVRCLEQVKTLAPILICSMKVYIHIVEQQGRGAEEAAENRNYLAARMSDELQEIIRVLQLTTYDEDTSELDNLTVLKKLSNAISNKMEQANEWLSNPYALRGGVGEKALRQVIDNATEISERCLPQDSYPIRKLADEVTAMANTLCELRQEGKGQSPQAESLVRGIRDRMGELKSLVHQAVLGVDKAGVQQTAHTIQGRLEQAVKWLQHPEINDGGLGERAINLIVEEGRKVAEGCPGHQKAEIQQLCDEVERLKRQAAGSGPAAKQAAKQLTQKLYELKAAIQNALVNRIVQDFMDVSTPLKQFTEAVLQPEGTPGREQNFNQKSNNLQAFSDRASKTSRMVAAGGACGNKKIAEILLSSAAQVDSLTPQLISAGRIRMNYPGSKAADEHLQNLKQQYADTVLRMRTLCDQATDPADFIKTSEEHMQVYAKLCEDAIHARQPQKMVDNTSNIARLINRVLLVAKQEADNSEDPVFTERLNAAANRLERSLPAMVGDAKLVATNIADPAAAAAWKNSFQRLLGDVREVRDAIAPPQPPPLPTSLPPPIPELSALHLSNQNAERAPPRPPLPREGLAPVRPPPPETDDEDEGVFRTMPHANQPILIAARGLHQEVRQWSSKDNEIIAAAKRMAILMARLSELVLSDSRGSKRELIATAKKIAEASEDVTRLAKELARQCTDRRIRTNLLQVCERIPTIGTQLKILSTVKATMLGAQGSDEDREATEMLVGNAQNLMQSVKETVRAAEGASIKIRSDQTSNRLQWVRRQPWYQY
MAPPIT interaction score ([21]; pair source set: Lit-BM-16): 2.34 | MAPPIT interaction score [22]: 0.498 | MAPPIT interaction score [23]: -0.456 | MAPPIT interaction score [24]: 5.44 (active)

B9: Lst8 (protein)
chain: MGDQQQLILATGGYDHTIKVWQAHTGNCIKTMRFVETSQVNALDRTPDKTRLAACGYQCIRLYDLESNCTAPVINFDGVQKNVTRLGFQEDGNWMFTAGEDHHVRIWDMIAAPPHCSRIFDCEAPVNAACLHPNQVEIAMGSQNGSVFLWDVKSERHERIVPEVDASIQDVAISPDGRYLAAANNKGNCYIWSLTSQDQKMSTLRPNRKIPAHSRYILRCKFSPDSRLLLTTSGDGTVCIWKTDDFSKWRELCIENYWVWDAAFSADSKWLFTASSDGIARLWKLQTKSSIRDYTGHTKAITALSFKDEIVGK
MAPPIT interaction score [25]: 0.335

B10: Blos2 (protein)
chain: MDKPTTSAAAAAAQDSNLLPDSPQHGPTLSSASSFEALTRHDPNLSRLATKMFNKTEEYITHELNAPLEDYKLLEEMNKATIAKYKDMRQIAENLNTSTSELSLKFQQLAPMMQQIDEISDTVDKLEAAAYKLDAYSIALENRVKCVLQRKSGGGQVAQ
MAPPIT interaction score [26]: 2.29 | MAPPIT interaction score [27]: 1.6 | MAPPIT interaction score [28]: 0.813

B11: Vps28 (protein)
chain: MQEQSPELYEEVKLFRNAREREKYDNMADLYAIINTIQQLEKAYIRDCITPQEYTAACSKYLVQYKVAFKQVQCDEFPSVETFVKKFRLDCPAALERIREDRPITIRDDKGNTSKCIAEIVSLFITIMDKLRLQINTMDALQPDVKDLADNMNRLSLIPEDFDAKLKVEKWLGSLNEMQASDELSEGQVRQFLFDLESAYADFNKLLHSQ
MAPPIT interaction score ([21]; pair source set: screen_1): 1.33 | MAPPIT interaction score [29]: 1.09

B12: CG8230 (protein)
chain: MGINVSRTADLGSNQWLQRFVGRQHIAHDDEAFWNGLLNYNIVLPENSQDQLNLDSRLEALCQSFIGNNLKTGNFGSLVTVFLEKTSELLSLSDQESNMHVWQTFNALFIIRSLVKYINETGSEFQLLQHFEAMPNAELLQAALEQQQQTPAESATIAMEATEQSAAAAVPVIVDGSKFETFIDALVNLIVVIPVKEFTYHLHLEAVNMLITLLSVHLFAQQPTDKSIVFRTVFKCQHANVLMSALLHFVARIVEVPHTMFGSSSAGSFVFGIAESLLSIFTFRKQPDILKAGQAAGGGELSQRFRTHYPLANQSLLLILILTNHCTAQDNAYRTSLFSCADSKDSPKQGAVSFQIDFSAVYETLCTIVTIDQATLLLYLLLHRNERFYRFVMQQQDLEQLVIPILQTLYNAPDSNSHHIYMSLIVLLILSEDEGFNKNVHTIMLKNITWYTERTISEISLGGILILIVIRTIQYNMLKMRDKYLHTNCLAALANMSGHFRALHPYVAQRLVSLFETLARKHTRLDAQLKEPADSAVFVNVSTTPEDMLQDLSVLEEVLRMVLEILNSCLTNQLVYCPNLVYTLLYKRSVFEGFRSHHAFQDVIQNIDMVVGFFSSRLQRVQEQRGELGVNEVLEVISKGASQWSSDRLRKFPDLKFKYVEEDAPEEFFIPYVWTLVCKYGCVHFSSESIKSVTTDIAC
MAPPIT interaction score [30]: 3.15 (active) | MAPPIT interaction score [31]: -0.0669
